A selection: hits, their analogues and other compounds. The true share with any hit is near 3.5%.
TEAD-YAP inh: TEAD-YAP interaction inhibition. HEK-TIYL cells, TEAD-Gal4/YAP UAS-luciferase luminescence. 1.4% of 640,000 active. inhibition, % at 9.12 µM. AID 1259422; in the data active = inhibition above about 32%
GPR151 activ: activators of human GPR151; Q8TDV0; PathHunter beta-arrestin GPR151 cells, luminescence; activation, % at 11.2 µM; 1% of 650,000 active; in the data active = activation above about 4.9%
Target sequence (Q8TDV0 whole entry, looked up): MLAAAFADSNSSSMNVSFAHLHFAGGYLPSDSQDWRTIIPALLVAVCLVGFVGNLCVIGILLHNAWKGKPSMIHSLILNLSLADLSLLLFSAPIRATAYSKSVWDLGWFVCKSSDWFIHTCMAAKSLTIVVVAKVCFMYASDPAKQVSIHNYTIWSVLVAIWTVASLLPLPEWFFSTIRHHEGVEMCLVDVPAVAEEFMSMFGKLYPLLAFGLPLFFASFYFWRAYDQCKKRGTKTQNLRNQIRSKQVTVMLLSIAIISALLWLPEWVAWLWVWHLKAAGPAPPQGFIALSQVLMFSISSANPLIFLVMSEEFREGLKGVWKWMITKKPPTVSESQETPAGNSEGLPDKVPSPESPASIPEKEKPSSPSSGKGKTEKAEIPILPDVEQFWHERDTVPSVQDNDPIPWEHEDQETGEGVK
MITF primary: blocks human microphthalmia-associated transcription factor; AlphaScreen MITF homodimerization, bead proximity signal; O75030; inhibition, % at 2.6 µM; AID 1259374; 0.91% of 650,000 active; in the data active = inhibition above about 50%
FBW7 activator: activators of human E3 ligase FBW7; AlphaScreen FBW7–phospho-cyclin E peptide binding, activator screen; normalized activity (activation), % at 26.1 µM; 0.13% of 650,000 active; AID 1259310; in the data active = normalized activity above about 1.9%;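 note: purified mutant Fbw7 with reduced substrate affinity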
MITF inh conf: confirmation of human MITF inhibitors; 16% of 4,700 active; inhibition, % at 2.6 µM; AID 1259372; shares compounds with MITF primary; AlphaScreen MITF homodimerization, biotin/His-MITF beads;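 active = inhibition above a cutoff derived from the DMSO control wells, cut at about 28% in these data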;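 note: inhibitors lower the bead chemiluminescence by keeping MITF from dimerizing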
AS interf DR: AlphaScreen optical interference, dose response counter-screen | shares compounds with MITF primary | 6% of 480 active | AID 1259373 | IC50, µM | AlphaScreen optical interference counterscreen, cell-free; call rule not given here
AS interf ctr: counter-screen: compounds optically interfering with AlphaScreen. shares compounds with MITF primary. LysRS AlphaScreen counterscreen, signal interference, triplicate. inhibition, % at 2.6 µM. 7.6% of 4,700 active. AID 1259376;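 active = inhibition above a cutoff derived from the DMSO control wells, cut at about 30% in these data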
Hits are given with their value; 0 = inactive; - = no result given.

SMILES	TEAD-YAP inh	GPR151 activ	MITF primary	FBW7 activator	MITF inh conf	AS interf ctr	others
COc1cc(NC(=O)C(C)C)ccc1N1CCCCC1=O	0	0	0	0	-	-
Nc1c(Cl)ncnc1N1CCCCC1	0	0	0	0	-	-
COc1cc(CN2CCN(C(=O)c3cc(OC)c(OC)c(OC)c3)CC2)cc(OC)c1	0	0	55	0	0	0
Cc1cc(Cl)c(OCCN2CCOCC2)c(Cl)c1	0	0	61	0	0	0
CCn1c(=O)c2c(nc3n2CCCN3c2ccc(Br)cc2)n(C)c1=O	0	0	0	0	-	-
CCOc1ccccc1NC(=O)c1ccc(F)c(S(=O)(=O)NC2CCCC2)c1	0	0	0	0	-	-
Cc1cccc(CN2CCN(C3CCCCCC3)CC2)c1	0	0	0	0	-	-
O=C(CN1CC(=O)Oc2ccccc21)Oc1ccc(F)cc1	0	0	69	0	0	0
Clc1ccc(-c2nnc3n2N=C(c2ccccc2)CS3)cc1	0	0	0	0	-	-
CC1CCN(CC(=O)Nc2ccc(C(=O)N3CCCCC3)cc2)CC1	0	0	59	0	0	0
CC(NC(=O)Cc1ccccc1Cl)c1ccc(F)cc1 (stereo not given)	0	0	57.8	0	0	0
Cc1ccnc2nc(C(=O)Nc3nc(-c4ccccn4)cs3)nn12	0	0	65.4	0	58.8	79.1
CC1=C/C(=N\N=C2\NC(=O)C(CC(=O)Nc3ccc(C(=O)O)cc3)S2)CC(C)(C)C1 (stereo not given)	0	0	67.9	0	72.1	0	AS interf DR=0
CCc1ccc(CN(C)CCc2ccccn2)cc1	0	0	89.3	0	0	0
Cc1ccc(S(=O)(=O)NC(=O)c2cccc(Br)c2)cc1	0	0	0	0	-	-
CC1=C(C(N)=O)C(c2ccccc2Cl)n2nc(SCc3ccccc3)nc2N1 (stereo not given)	0	0	0	0	-	-
Fc1ccccc1Nc1nc(NCc2ccco2)c2ccccc2n1	0	0	0	0	-	-
CCc1ccc(NC(=O)c2ccc(F)c(S(=O)(=O)N3CCN(c4ccc(F)cc4)CC3)c2)cc1	0	0	0	0	-	-
O=[N+]([O-])c1ccccc1CN1CCSCC1	0	0	0	0	-	-
CC(=O)Nc1ccc(S(=O)(=O)c2ccc([N+](=O)[O-])cc2)cc1	0	0	0	0	-	-
COc1ccccc1C(=O)N1CCN(Cc2ccc(Cl)cc2)CC1	0	0	55	0	0	0
O=C(NCCCN1CCOCC1)c1cc2cc(Br)ccc2oc1=O	0	0	60	0	0	0
COc1cc(C(=O)N2CCN(C3CCC(c4ccccc4)CC3)CC2)cc(OC)c1OC (stereo not given)	0	0	50.7	0	0	0
CCOCCCNC(=O)CN1N=C(c2ccccc2)Cn2c(cc3sccc32)C1=O	0	0	0	0	-	-
O=C(NC1c2ccccc2Oc2ccccc21)c1ccncc1	0	0	0	0	-	-
SMILES	TEAD-YAP inh	GPR151 activ	MITF primary	FBW7 activator	MITF inh conf	AS interf ctr	others
Cc1sc(NC(=O)CCl)nc1-c1ccc2c(c1)CCN2S(C)(=O)=O	0	0	0	0	-	-
Cn1ccnc1C1(O)COC2(CCN(C(=O)c3ccco3)CC2)C1 (stereo not given)	0	0	0	0	-	-
CCOc1ccccc1OCCN1CCN(Cc2ccccc2)CC1	0	0	64	0	0	0
CNCCOc1ccc(C(C)(C)c2ccccc2)cc1	0	0	52	0	0	0
COc1ccc2c(CNC3CCCCCC3)c(C(=O)O)[nH]c2c1	0	0	0	0	-	-
COCCNCCOc1c(C)cccc1C(C)(C)C	0	0	80.4	0	0	0
CC(C)OCCCNCc1cc2ccccc2nc1Cl	0	0	56	0	0	0
COC(=O)Cn1c(=NC(=O)CN2C(=O)c3ccccc3C2=O)sc2cc(OC)ccc21	0	0	0	0	-	-
COc1ccc(CC2(C)OC(c3ccncc3)=NN2C(C)=O)cc1 (stereo not given)	0	0	0	0	-	-
O=C(CN(CCc1ccccc1)S(=O)(=O)c1ccccc1)Nc1ccc(F)cc1	0	0	0	0	-	-
O=c1[nH]c(CNCCN2CCOCC2)nc2sc3c(c12)CCC3	0	0	105	0	0	100
COc1ccc2nc(NCCNC(=O)c3cc(OC)c(OC)c(OC)c3)c(C#N)cc2c1	0	0	0	0	-	-
O=C(CNC(=S)N(Cc1ccccc1)Cc1cccs1)NCc1ccccc1	0	0	0	0	-	-
Cc1cc(=O)[nH]c(SCc2cn3ccccc3n2)n1	0	0	0	0	-	-
CC(=O)Nc1ccc(N=Cc2cc(C)cc(I)c2O)cc1	0	0	0	0	-	-
NC(=O)c1cccc(-c2cccs2)c1	0	0	66.2	0	57.0	0	AS interf DR=0
O=C1C2CCCCC2C(=O)N1c1ccc(Br)cc1Cl (stereo not given)	0	0	0	0	-	-
CCN(CC)C(=O)c1cc2c(=O)oc3ccc(C)cc3c2s1	0	0	0	0	-	-
Cc1cccc(Nc2nnc(-c3ccc(C)c(S(=O)(=O)NCCO)c3)c3ccccc23)c1	0	0	0	0	-	-
N/C(=N\OC(=O)c1ccccc1Cl)c1ncon1	0	0	0	0	-	-
CCCCOC(=O)c1cccc(NC(=O)Cc2ccc(Cl)cc2)c1	0	0	0	0	-	-
COc1ccc(-c2noc(CC(=O)N(Cc3ccco3)CC3CCCO3)n2)cc1 (stereo not given)	0	0	0	0	-	-
CCc1ccc(CN2CCN(Cc3cc(OC)ccc3OC)CC2)cc1	0	0	65.5	0	0	0
O=C(NCc1cccs1)c1nn2c(C(F)(F)F)cc(-c3ccco3)nc2c1Br	0	0	78	0	0	0
Cc1nn2c(nc(N3CCCCCC3)c3ccccc32)c1C=O	0	0	62	0	0	0
SMILES	TEAD-YAP inh	GPR151 activ	MITF primary	FBW7 activator	MITF inh conf	AS interf ctr	others
FC(F)(F)c1cccc(CNc2cc(-c3csc4ccccc34)ncn2)c1	0	0	62	0	0	0
COc1ccc(-c2cc3ccccc3n2CC(O)CNCCO)cc1 (stereo not given)	0	0	53	0	0	0
CC(=O)OC1C2CC(C1Br)C(C(F)(F)F)(C(F)(F)F)N2 (stereo not given)	0	0	55.2	0	0	0
CC(C)CNC(=O)C(=O)NCC1OCCCN1S(=O)(=O)c1ccc(Cl)cc1 (stereo not given)	0	0	64	0	0	0
Cc1ccnc2nc(C(=O)Nc3sccc3C(N)=O)nn12	0	0	0	0	-	-
O=[N+]([O-])c1nn(-c2cccc(Cl)c2)n(O)c1=NC1CCCCC1	0	0	56	0	0	0
CC(C)NC(=O)c1cccc(NC(=O)Nc2ccc(-c3ncnc4[nH]cc(Cl)c34)cc2)c1	0	0	78	0	88	0	AS interf DR=0
CCOc1cc(/C=N/O)cc([N+](=O)[O-])c1O	0	0	0	0	-	-
CCC(CC)NC(=O)c1ccc(Cl)cc1[N+](=O)[O-]	0	0	74	0	0	0
